# Reference: PubChem BioAssay (NCATS)
# Inconclusive results are not listed. Entries that show only a call come without a potency. The source made the active and inactive calls. The call rests on the fitted dose curve; in most records, active means well fitted curve in the direction sought with a large enough effect; inconclusive means small, poorly fitted or top-dose-only effect, or another doubt; inactive means no such curve, though single readings can be large; an effect the other way counts as inactive or inconclusive.
# What was measured:
# [1] = P-glycoprotein substrates identified in KB-3-1 adenocarcinoma cell line, qHTS therapeutic library screen (AID 1346986); conditions: KB-3-1 parental cells viability, CellTiter-Glo, 72 h; series mostly up to 44.5 µM; further: nearly all actives have a fitted effect of over 60% in size
# In short: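 Viability by CellTiter-Glo after 72 h compound exposure at 37 degree C, 5% CO2. Cytotoxic call: curve class -1.1 to -2.4, maximum response >50%, AC50 < 10 uM, compared across KB-3-1 and P-gp-overexpressing KB-8-5-11.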
# [2] = P-glycoprotein substrates identified in KB-8-5-11 adenocarcinoma cell line, qHTS therapeutic library screen (AID 1346987); conditions: KB-8-5-11 (P-gp overexpressing) viability, CellTiter-Glo, 72 h; series mostly up to 44.5 µM; further: nearly all actives have a fitted effect of over 65% in size
# In short: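 Human cervical adenocarcinoma KB-8-5-11 cells, selected in colchicine to over-express P-gp and assayed without it, were exposed for 72 h to titrated compounds. An ATP-based luminescent viability signal gave AC50.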
SMILES,Potency [1],Potency [2]
C=C(C(=O)OC)[C@]12O[C@@](C)(CC[C@@]3(O)/C(=C\C)C(=O)O[C@]3(C)C[C@@H]1OC(=O)C(CO)CN1CCCC1C(=O)O)CC2=O (some centres undefined),inactive,inactive
NC[C@H]1CCC[C@@H](CNC(=O)[C@@H](Cc2c[nH]c3ccccc23)NC(=O)N2CCC3(C=Cc4ccccc43)CC2)C1,inactive,inactive
C[C@H](O)C(O)(C(=O)OCc1ccccc1NC(=O)CCC(N)C(=O)O)[C@H](C)O (some centres undefined),inactive,inactive
C=C(C)[C@@H]1CC[C@]2(CO)CC[C@]3(C)[C@H](CC[C@@H]4[C@@]5(C)CC[C@H](O)C(C)(C)[C@@H]5CC[C@]43C)[C@@H]12,inactive,inactive
CC1CC2(O)OC(=O)C3=C2C(CCC3)[C@@]12C[C@@H](c1ccoc1)OC2=O (some centres undefined),inactive,inactive
C[C@]1(OC(=O)/C=C\c2ccc(O)cc2)C[C@@H](O)[C@]2(O)C=CO[C@@H](O[C@@H]3O[C@H](CO)[C@@H](O)[C@H](O)[C@H]3O)C12 (some centres undefined),inactive,inactive
C=C1C(O)CC2C(C(=O)O)=COC(O[C@@H]3O[C@H](COC(=O)c4ccc(O)cc4)[C@@H](O)[C@H](O)[C@H]3O)C12 (some centres undefined),inactive,inactive
